Reference: PubChem BioAssay (Tox21)
Results filed as inconclusive are left out. Active and inactive are the calls of the source. The call rests on the fitted dose curve; in most records, active means well fitted curve in the direction sought with a large enough effect in the repeat runs; inconclusive means weak or mixed curves; inactive means no such curve, though single readings can be large; an effect the other way counts as inactive or inconclusive.

Experiment: A CellTox Green Cytotoxicity Assay to monitor cytotoxicity in HepG2 cells - 24 hour (AID 1224878); further: nearly all actives have a fitted effect of over 45% in size
Conditions: CellTox Green fluorescence; series mostly up to 76.8 µM; cytotoxicity: at the top concentration
How it was run: (§1)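 Real-time cytotoxicity: fluorescence of a cell-impermeant cyanine dye binding DNA of dead HepG2 cells, measured repeatedly (0–40 h) during compound exposure at 37 C. Cells seeded 600/well with reagent, dosed after 5 h.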
On the % scale 0 is the no-effect control and ±100 the full control effect.

Compound	cytotoxicity
CC1(C)O[C@H]2CC(=O)OC[C@]23[C@H]2CC[C@@]4(C)[C@H](c5ccoc5)OC(=O)[C@H]5O[C@]54[C@]2(C)C(=O)C[C@@H]13	4.67% [at 35.3 µM] (inactive)
CCCCCCCCCCCCCCCCCCOCCO	0.951% [at 15.8 µM] (inactive)
CC1=C(C(=O)O)N2C(=O)[C@@H](NC(=O)[C@H](N)C3=CCC=CC3)[C@H]2SC1	-12.5% [at 35.3 µM] (inactive)
CC(=O)OC(C)=O	-4.53% (inactive)
Cc1ccc(N)cc1S(=O)(=O)O	-0.746% (inactive)
COC(=O)c1cccc(Cl)c1	-3.52% (inactive)
CC(=O)O[Si](C)(OC(C)=O)OC(C)=O	-5.71% (inactive)
CC1(C)CC(OC(=O)CCCCCCCCC(=O)OC2CC(C)(C)NC(C)(C)C2)CC(C)(C)N1	-8.38% [at 15.8 µM] (inactive)
CCOC(=O)CC1(C)OCC(C)O1 (stereo not drawn)	1.7% (inactive)

Experiment: A CellTox Green Cytotoxicity Assay to monitor cytotoxicity in HepG2 cells - 40 hour (AID 1224879); further: nearly all actives have a fitted effect of over 40% in size
Conditions: CellTox Green fluorescence; series mostly up to 76.8 µM; cytotoxicity increase: at the top concentration
How it was run: as §1

Compound	cytotoxicity increase
COc1nc(N)nc2nc[nH]c12	-3.13% (inactive)
OC1OCCOC1O (stereo not drawn)	3.48% (inactive)
CCCCCCC1(C)CCC(=O)O1 (stereo not drawn)	0.489% (inactive)
C#CCN[C@@H]1CCc2ccccc21	-16.6% [at 35.3 µM] (inactive)
CC(=O)OC1CCCCC1C(C)(C)C (stereo not drawn)	-10.2% (inactive)
CCOc1cccc(N)c1	-2.35% (inactive)
CC1(C)Oc2ccc(C#N)cc2[C@@H](N2CCCC2=O)[C@@H]1O	3.63% [at 35.3 µM] (inactive)
COc1ccc(CCO)cc1	-2.28% (inactive)
C/C(CC(C)C)=N\O	10.4% (inactive)
[O-][n+]1cccc(/C(Cl)=N/OC[C@@H](O)CN2CCCCC2)c1	-3.74% [at 35.3 µM] (inactive)
CC(=O)OCC(=O)Nc1cc(C#N)cc(NC(=O)COC(C)=O)c1Cl	-1.8% [at 35.3 µM] (inactive)
CNCCS(=O)(=O)O	-1.37% (inactive)
CCC(=O)CC	-0.779% (inactive)
CC(=O)O[C@@H]1CC2CCC1(C)C2(C)C (stereo partly drawn)	1.17% (inactive)
NCc1ccc(S(N)(=O)=O)cc1	-11.4% [at 35.3 µM] (inactive)
Cn1c(=O)c2[nH]c(Br)nc2n(C)c1=O	-11% [at 35.3 µM] (inactive)
CCC[C@@H]1C[C@@H](C(=O)N[C@@H]([C@H]2O[C@H](SC)[C@H](O)[C@@H](O)[C@H]2O)[C@@H](C)O)N(C)C1	-8.45% [at 35.3 µM] (inactive)
O=Cc1cc2ccccc2o1	-0.649% (inactive)
Cc1c(N)cccc1Cl	-1.66% (inactive)

Compound	cytotoxicity increase
Cc1ccccc1C(N)=O	-3.39% (inactive)
O=C(Cn1ccnc1[N+](=O)[O-])NCc1ccccc1	-8.5% [at 35.3 µM] (inactive)
CC(C)=CCC/C(C)=C/COC=O	7.8% (inactive)
COC(=O)c1ccccc1C(=O)O	2.94% (inactive)
CCO	-11.5% (inactive)
CC(C)OC(=O)CCC(=O)OC(C)C	-14.6% (inactive)
CCOc1ccccc1OCC1CNCCO1 (stereo not drawn)	0.657% [at 35.3 µM] (inactive)
CCCCCCCCCCCCCCC(=O)NC(CO)CCCCCCCCCCCCCC (stereo not drawn)	-3.25% (inactive)
O=C(CCCCC(=O)Nc1c(I)cc(I)c(C(=O)O)c1I)Nc1c(I)cc(I)c(C(=O)O)c1I	-0.841% [at 35.3 µM] (inactive)
CC1(C)O[C@H]2CC(=O)OC[C@]23[C@H]2CC[C@@]4(C)[C@H](c5ccoc5)OC(=O)[C@H]5O[C@]54[C@]2(C)C(=O)C[C@@H]13	1.47% [at 35.3 µM] (inactive)
CCCCCCCCCCCCCCCCCCOCCO	2.96% [at 15.8 µM] (inactive)
CC1=C(C(=O)O)N2C(=O)[C@@H](NC(=O)[C@H](N)C3=CCC=CC3)[C@H]2SC1	-9.8% [at 35.3 µM] (inactive)
CC(=O)OC(C)=O	0.496% (inactive)
Cc1ccc(N)cc1S(=O)(=O)O	0.832% (inactive)
COC(=O)c1cccc(Cl)c1	-2.09% (inactive)
CC(=O)O[Si](C)(OC(C)=O)OC(C)=O	-7.69% (inactive)
CC1(C)CC(OC(=O)CCCCCCCCC(=O)OC2CC(C)(C)NC(C)(C)C2)CC(C)(C)N1	-12% [at 15.8 µM] (inactive)
CCOC(=O)CC1(C)OCC(C)O1 (stereo not drawn)	-0.266% (inactive)

Experiment: qHTS RealTime-Glo MT Cell Viability Assay in HEK293 cells - 0 hour (AID 1224880); further: top concentration of the series differs between compounds; nearly all actives have a fitted effect of over 45% in size
Conditions: RealTime-Glo luminescence; series mostly up to 76.8 µM; activity change, negative = cytotoxicity: at the top concentration
How it was run: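 Luminescence, which tracks viable cell number through reduction of the prosubstrate to a NanoLuc substrate, was read over continuous 37 C culture. Cells (600/well) were premixed with reagent and rested 5 h before 23 nL of compound in DMSO was pinned.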

Compound	activity change, negative = cytotoxicity
COc1nc(N)nc2nc[nH]c12	0% (inactive)
OC1OCCOC1O (stereo not drawn)	4.73% (inactive)
CCCCCCC1(C)CCC(=O)O1 (stereo not drawn)	6.52% (inactive)
C#CCN[C@@H]1CCc2ccccc21	-5.64% [at 35.3 µM] (inactive)
CC(=O)OC1CCCCC1C(C)(C)C (stereo not drawn)	-3.67% (inactive)
CCOc1cccc(N)c1	-1.58% (inactive)
CC1(C)Oc2ccc(C#N)cc2[C@@H](N2CCCC2=O)[C@@H]1O	-0.697% [at 35.3 µM] (inactive)
COc1ccc(CCO)cc1	9.69% (inactive)
C/C(CC(C)C)=N\O	3% (inactive)
[O-][n+]1cccc(/C(Cl)=N/OC[C@@H](O)CN2CCCCC2)c1	1.41% [at 35.3 µM] (inactive)
CC(=O)OCC(=O)Nc1cc(C#N)cc(NC(=O)COC(C)=O)c1Cl	6.26% [at 35.3 µM] (inactive)
CNCCS(=O)(=O)O	20.4% (inactive)
CCC(=O)CC	10.2% (inactive)
CC(=O)O[C@@H]1CC2CCC1(C)C2(C)C (stereo partly drawn)	-0.56% (inactive)
NCc1ccc(S(N)(=O)=O)cc1	0.512% [at 35.3 µM] (inactive)
Cn1c(=O)c2[nH]c(Br)nc2n(C)c1=O	11.3% [at 35.3 µM] (inactive)
CCC[C@@H]1C[C@@H](C(=O)N[C@@H]([C@H]2O[C@H](SC)[C@H](O)[C@@H](O)[C@H]2O)[C@@H](C)O)N(C)C1	10.5% [at 35.3 µM] (inactive)
O=Cc1cc2ccccc2o1	-7.74% (inactive)
Cc1c(N)cccc1Cl	1.33% (inactive)

Compound	activity change, negative = cytotoxicity
Cc1ccccc1C(N)=O	8.09% (inactive)
O=C(Cn1ccnc1[N+](=O)[O-])NCc1ccccc1	-3.22% [at 35.3 µM] (inactive)
CC(C)=CCC/C(C)=C/COC=O	3.56% (inactive)
COC(=O)c1ccccc1C(=O)O	-10.6% (inactive)
CCO	-7.69% (inactive)
CC(C)OC(=O)CCC(=O)OC(C)C	-2.09% (inactive)
CCOc1ccccc1OCC1CNCCO1 (stereo not drawn)	2.94% [at 35.3 µM] (inactive)
CCCCCCCCCCCCCCC(=O)NC(CO)CCCCCCCCCCCCCC (stereo not drawn)	11.1% (inactive)
O=C(CCCCC(=O)Nc1c(I)cc(I)c(C(=O)O)c1I)Nc1c(I)cc(I)c(C(=O)O)c1I	-1.49% [at 35.3 µM] (inactive)
CC1(C)O[C@H]2CC(=O)OC[C@]23[C@H]2CC[C@@]4(C)[C@H](c5ccoc5)OC(=O)[C@H]5O[C@]54[C@]2(C)C(=O)C[C@@H]13	1.72% [at 35.3 µM] (inactive)
CCCCCCCCCCCCCCCCCCOCCO	18.7% [at 15.8 µM] (inactive)
CC1=C(C(=O)O)N2C(=O)[C@@H](NC(=O)[C@H](N)C3=CCC=CC3)[C@H]2SC1	-12% [at 35.3 µM] (inactive)
CC(=O)OC(C)=O	-4.96% (inactive)
Cc1ccc(N)cc1S(=O)(=O)O	-22.3% (inactive)
COC(=O)c1cccc(Cl)c1	-1.87% (inactive)
CC(=O)O[Si](C)(OC(C)=O)OC(C)=O	-1.82% (inactive)
CC1(C)CC(OC(=O)CCCCCCCCC(=O)OC2CC(C)(C)NC(C)(C)C2)CC(C)(C)N1	17.6% [at 15.8 µM] (inactive)
CCOC(=O)CC1(C)OCC(C)O1 (stereo not drawn)	-5.94% (inactive)
